Screening results (PubChem)
The list is not random: actives were taken first. Their share in the collection is about 21%.
Shiga inhibitor: blocks Shiga toxin action in Vero cells; Vero cells, Shiga toxin protein synthesis inhibition reporter; inhibition, % at 38.7 µM; 290,000 tested, 9.2% active; AID 2315; in the data active means inhibition mostly above about 28%, no sharp cut-off; inactive means mostly below about 43%; further: 0% is about no effect
Cycloheximide cs: counter-screen for Shiga toxin inhibitors: cycloheximide protein synthesis inhibition. cell reporter, cycloheximide protein synthesis inhibition counterscreen. max response, %. 300,000 tested, 12% active. AID 2314; in the data active means max response mostly above about 13%, no sharp cut-off; inactive means mostly below about 14%; further: read at 38.3 µM for the half of the compounds with a filed dose; 0% is about no effect
HCMV inh: inhibitors of human cytomegalovirus; HFF cells, HCMV-luciferase reporter, 72 h; active compounds read low; activity change, negative = inhibition, % at 57.5 µM; 410,000 tested, 4.5% active; AID 1259415; in the data active means activity change below about -60%; inconclusive means no clear call, values can overlap the other calls; inactive means above about -39%; further: on the % scale 0 is the no-effect control and ±100 the full control effect
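Steps: HFFs plated, 16 h 37C; compounds added; HCMV-luciferase added to MOI 1 PFU/cell; 72 h 37C; OneGlo reagent, 5 min room temperature; luminescence read, normalized to controls.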
Pf growth 48h: P. falciparum growth inhibition at 48 hours (one generation) | AID 504832 | Potency, µM (highest dose often 28.7 µM), for the others: top-dose activity change, negative = inhibition, usual class: inhibitors | 310,000 tested, 5.9% active | P. falciparum luciferase growth in erythrocytes, 48 h; further: potency means the concentration at half of the fitted maximal effect; on the % scale 0 is the no-effect control and ±100 the full control effect
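In quantitative HTS format, infected erythrocytes bearing luciferase-reporter parasites were treated for a single generation at 37 C. Luminescence after adding detection reagent served as the growth measure.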
Pf growth 96h: P. falciparum growth inhibition at 96 hour, primary screen for plastid delayed-death inhibitors; P. falciparum luciferase reporter growth, 96 h; Potency, µM (doses to about 28.7 µM), for the others: at the highest dose activity change, negative = inhibition, most hits filed as inhibitors; 320,000 tested, 6.9% active; further: potency means the concentration at half of the fitted maximal effect; on the % scale 0 is the no-effect control and ±100 the full control effect
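Erythrocytes infected with luciferase-expressing P. falciparum were dispensed at 2% hematocrit and 0.05% parasitemia (final), then incubated with compounds 96 hours at 37 C in 5% CO2. Luminescence after detection reagent addition reported growth.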
HCV inh: HCV inhibition; Huh7.5.1 HCVcc-Cre infection, luciferase reporter, 44 h; Potency, µM (doses to about 41.8 µM), for inactives: at the top dose activity change, negative = inhibition, usual class: inhibitors; 340,000 tested, 3.4% active; further: potency means the concentration at half of the fitted maximal effect; on the % scale 0 is the no-effect control and ±100 the full control effect
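1,000 cells/well; 4 h culture; + compound; + HCVcc-Cre (~0.5 moi); 44 h; luciferase substrate, RT 15 min; read 15 sec.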
* = called active by the depositor; u = inconclusive; x = not tested or not shown; + = active, no number; [ ] = dose if it differs, or a comment. Unless noted, the call rests on the fitted dose curve; in most records, active means well fitted inhibition curve with a large enough effect; inconclusive means small, poorly fitted or top-dose-only effect, or another doubt; inactive means no such curve, though single readings can be large or run the other way.

SMILES | Shiga inhibitor | Cycloheximide cs | HCMV inh | Pf growth 48h | Pf growth 96h | HCV inh
Cc1ccc(OC(=O)N2CCOCC2)cc1 | 48* | 30* | 28 | 68% | 37% | 12%
Cc1noc(C)c1C(=O)N1CCCC(C(=O)c2cccc(C(F)(F)F)c2)C1 (stereo not drawn) | -1 | 1 | -30 | -4% | 0% | -8%
COc1ccc(C2=NN(C(=O)CSc3nccn3C)C(c3ccco3)C2)cc1 (stereo not drawn) | x | x | -21 | x | x | 12%
Cc1cc(C)c(S(=O)(=O)NCc2csc(C)n2)c(C)c1 | 1 | 5 | -13 | 1% | u | -1%
COc1ccccc1CNC(=O)C1CCN(S(=O)(=O)c2c(C)noc2/C=C/c2c(C)cc(C)cc2C)CC1 | x | x | -24 | x | x | x
CCCCCCn1c(COc2ccccc2F)nnc1SCC(=O)N1c2ccccc2NC(=O)C1(C)C | -29 | -2 | 4 | 13µM* | 8.3µM* | u
C=CCOC(=O)C1=C(C)NC(SCC(=O)N(CC)CC)=C(C#N)C1c1ccco1 (stereo not drawn) | -11 | 2 | -7 | 13µM* | x | u
COCCn1c(=N)c(C(=O)NCc2ccco2)cc2c(=O)n3ccccc3nc21 | 38 | -2 | 12 | 11% | x | -29%
CCC(NC(=O)c1ccncc1)c1ccccc1 (stereo not drawn) | -13 | 1 | 2 | 2% | 15µM* | 0%
C/C(=C\c1ccccc1)C(=O)Nc1ccc(Cl)cn1 | 95* | 39* | 110 | 81% | 310% | -8%
Cc1ccc2nc(-c3c[nH]c4ccccc34)c(Nc3ccccc3)n2c1 | x | x | 83 | x | x | x
c1ccc(-c2cnc(-c3ccccc3)nn2)cc1 | x | x | 94 | x | x | 11%
COc1nc(-c2ccccc2)ccc1-c1noc(-c2ccco2)n1 | 71* | 34* | 61 | 99% | 11% | u
CNC(=S)NNc1nc(-c2ccccc2)c2cc(Cl)ccc2n1 | x | x | -72* | x | x | -7%
COc1ccc(C2=Nn3c(nnc3-c3ccccc3O)SC2)c(OC)c1 | 33 | 10 | x | x | x | x
Cc1nn(C(=O)c2cccs2)c(C)c1CN1C(=O)c2ccccc2C1=O | -17 | -4 | u | x | x | 6%
CCC(C)n1c(=O)c2sccc2n2c(CCCC(=O)Nc3ccc(F)cc3)nnc12 (stereo not drawn) | x | x | -65* | x | x | x
CCn1nccc1C(=O)Nc1ccc(C(=O)OC(C)C)cc1 | x | 24* | -12 | 26% | 7% | u
O=C(CN1C(=O)CSc2ccc(S(=O)(=O)N3CCCC3)cc21)NCc1ccccc1Cl | x | x | 1 | x | x | x
CCOc1ccc(C(=O)NCC2OCCc3ccccc32)cc1 (stereo not drawn) | + | 25* | 43 | 28% | 13% | u
Cc1cccc(Nc2cc(=O)[nH]c(=O)[nH]2)c1 | -4 | -2 | -13 | -7% | 12µM* | 18%
COC(=O)C1=C(C)N(c2ccccc2)/C(=C/c2ccco2)C1=O | -7 | 1 | 0 | -13% | u | -15%
Cc1ccc(OCc2nc(-c3ccccn3)no2)cc1 | 43 | 29* | 4 | x | 267% | 28%
CC(Sc1ccccn1)C(=O)Nc1ccc2c(c1)OCCO2 (stereo not drawn) | x | x | -33 | 164% | 105% | 20%
Fc1ccc(-c2csc3ncnc(N4CCc5ccccc5C4)c23)cc1 | -5 | 5 | 3 | u | u | u
SMILES | Shiga inhibitor | Cycloheximide cs | HCMV inh | Pf growth 48h | Pf growth 96h | HCV inh
CC(C)(C)c1ccc(C(=O)N2CCC2(C)C(=O)NS(=O)(=O)c2ccc(C#N)cc2)cc1 (stereo not drawn) | x | x | -18 | x | x | x
O=C(Nc1ccc(Br)cn1)c1cccc(-c2cc3ccccc3oc2=O)c1 | 49* | 41* | 72 | 163% | 132% | 7%
O=c1n(S(=O)(=O)c2cccc3cccnc23)c2ccccc2n1S(=O)(=O)c1cccc2cccnc12 | -23 | -3 | -32 | x | 6.6µM* | u
CCC(=O)N1CCc2cc(CNC(=O)Nc3cc(OC)c(OC)c(OC)c3)ccc21 | x | x | 1 | x | x | x
CCOC(=O)N1CCN(C(=O)c2cc(COc3ccc(OC)cc3Cl)on2)CC1 | 105* | 70* | 9 | u | u | -30%
Cc1nnc(SCc2cccc(Oc3ccccc3)c2)n1N | 5 | 21* | 18 | 16% | -4% | 6%
Cc1ccc(Oc2ccc(NC(=O)c3ccco3)cc2)cc1 | 99* | 67* | 9 | 0.93µM* | -2% | -6%
COC(=O)c1ccc(Nc2nc(-c3ccncc3)nc3ccccc23)cc1 | -4 | -4 | -1 | 6% | -1% | -12%
C=C(C)C1CC=C(C)C(=NNC(=O)c2ccncc2)C1 (stereo not drawn) | x | x | -34 | x | x | -14%
CCc1nn2c(=O)c(S(=O)(=O)Nc3cccc(F)c3)c(C)nc2s1 | -1 | -3 | -30 | 26% | u | 3%
CCn1cc(C(=O)O)c(=O)c2cc(F)c(N3CCN(C(=S)NC(=O)c4ccccc4F)CC3)cc21 | 2 | -1 | 0 | 4.1µM* | 6.6µM* | 8%
CN(C)S(=O)(=O)c1cccc(C(=O)Nc2cc(Cl)ccc2O)c1 | 34 | 40* | 35 | u | -28% | u
Cc1nc(SCC(=O)Nc2ccccc2F)[nH]c(=O)c1Cc1ccccc1 | x | x | 3 | x | x | x
Cc1ccccc1OCCNCC(C)O (stereo not drawn) | -4 | -1 | -10 | 1% | 13µM* | 5%
Clc1nc(-c2cccnc2)nc2scc(-c3ccccc3)c12 | 40* | 29* | u | 12µM* | 1µM* | u
CN(C)CC(=O)N1[C@@H]2c3ccc(C4=CCCCC4)c(=O)n3C[C@H]1[C@H](CO)[C@H]2C(=O)NCC1CC1 | x | x | -16 | x | x | x
Cc1cc2cc(C)c3nnc(SCC(=O)N4CCCc5ccccc54)n3c2cc1C | 10 | -3 | x | -11% | 30% | 7%
Cc1ccc(N2C(=O)c3[nH]nc(-c4ccc(Cl)cc4)c3C2c2ccc(F)cc2)cc1 (stereo not drawn) | x | x | -105* | x | x | x
O=C(Nc1ccc2c(c1)OCO2)c1ccc(Cl)nc1 | 65 | 17 | 154 | x | 70% | 18%
Cc1ccc(C)c(NC(=O)CN(C)C(=O)c2oc3c(Cl)cccc3c2C)c1 | x | x | -27 | 4.1µM* | 2.9µM* | u
CC(C)(c1ccccc1)c1ccc(OCc2ccc(C(=O)O)o2)cc1 | x | x | 81 | 70% | 58% | 19%
CC(C)Oc1ccc(CN=C(N)N=C(N)N)cc1Cl | -6 | -3 | -75* | 12µM* | u | u
Cc1cccc(OCCn2c(SCC(N)=O)nc3ccccc32)c1 | x | x | 14 | x | x | x
COc1cccc(CN2CCNC(=O)C2CC(=O)NC2CCCCCCC2)c1 (stereo not drawn) | -10 | 9 | 16 | u | u | 6%
